Source: PubChem BioAssay (NCI)
This is part of a sample that, as a whole, favours compounds with a hit. Of some 79,000 tested, about 15% had one in any assay. Activity calls are given as the source filed them. Rule as the data show it: active = growth inhibition above about 70%; inactive = the rest.

Experiments:
[1] = NCI Yeast Anticancer Drug Screen. Data for the rad14 strain (AID 159);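 also: 0% = growth of vehicle-treated control cultures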; conditions: S. cerevisiae rad14 strain growth inhibition, stronger effect = higher value
Method in brief: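 A mutant yeast strain defective in DNA damage repair is treated with compound; inhibition of its growth is scored against untreated, vehicle-exposed cultures.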

[2] = NCI Yeast Anticancer Drug Screen. Data for the sgs1 mgt1 strain (AID 161);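 also: 0% = growth of cultures given vehicle only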; conditions: S. cerevisiae sgs1 mgt1 strain, stronger effect = higher value
Method in brief: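 This yeast growth screen uses a strain with defined DNA-repair lesions; compound-treated growth is compared with vehicle-treated growth.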

[3] = NCI Yeast Anticancer Drug Screen. Data for the CLN2oe strain (AID 163);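 also: 0% = growth of vehicle-only control cultures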; conditions: S. cerevisiae CLN2oe strain, stronger effect = higher value
Method in brief: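 Values reflect how much compound exposure reduced yeast growth, referenced to vehicle-exposed cells. Assay organism is a strain with a defined genetic change affecting cell-cycle control.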

[4] = NCI Yeast Anticancer Drug Screen. Data for the cln2 rad14 strain (AID 165);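 also: 0% = growth equal to vehicle treated cultures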; conditions: S. cerevisiae cln2 rad14 strain, stronger effect = higher value
Method in brief: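 Relative to vehicle controls, growth inhibition of compound-treated cln2 rad14 yeast was recorded.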

[5] = NCI Yeast Anticancer Drug Screen. Data for the bub3 strain (AID 167); conditions: S. cerevisiae bub3 mutant strain, stronger effect = higher value
Method in brief: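 Steps: expose the mutant yeast strain to compound; grow alongside vehicle-treated cultures; measure growth; express inhibition against the vehicle cultures.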

[6] = NCI Yeast Anticancer Drug Screen. Data for the wt2 strain (AID 169);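 also: 0% = growth of vehicle-treated yeast cultures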; conditions: S. cerevisiae wt2 strain growth inhibition, stronger effect = higher value
Method in brief: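 Values express reduction in yeast growth under compound treatment, referenced to vehicle-treated cells.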

[7] = NCI Yeast Anticancer Drug Screen. Data for the mlh1 strain (AID 171);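 also: 0% = growth of vehicle-treated control cultures of the same strain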; conditions: S. cerevisiae mlh1 strain growth inhibition, stronger effect = higher value
Method in brief: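 Steps: expose the defined-mutant yeast strain to compound; expose a parallel culture to vehicle; measure growth; express compound effect as inhibition relative to the vehicle culture.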

[8] = NCI Yeast Anticancer Drug Screen. Data for the sgs1 strain (AID 173);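 also: 0% = growth of vehicle-only control cultures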; conditions: S. cerevisiae sgs1 mutant, stronger effect = higher value
Method in brief: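 Treat defined-mutant yeast with compound; measure growth; calculate inhibition relative to vehicle-treated cells.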

[9] = NCI Yeast Anticancer Drug Screen. Data for the rad18 strain (AID 177); conditions: S. cerevisiae rad18 mutant growth inhibition, stronger effect = higher value
Method in brief: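 A genetically defined yeast mutant impaired in DNA damage repair was treated with test compounds, then its growth was measured against cultures receiving vehicle alone.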

[10] = NCI Yeast Anticancer Drug Screen. Data for the rad50EPP+ strain (AID 151);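 also: 0% = growth of vehicle-treated control cultures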; conditions: S. cerevisiae rad50 mutant strain, stronger effect = higher value
Method in brief: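 Exposing the rad50EPP+ strain to each compound, growth was compared with vehicle-only cultures to give inhibition.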

[11] = NCI Yeast Anticancer Drug Screen. Data for the mgt1 strain (AID 153); conditions: S. cerevisiae mgt1 mutant growth inhibition, stronger effect = higher value
Method in brief: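 Genetically defined yeast (mgt1) treated with compound; inhibition of growth expressed against vehicle-treated controls.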

[12] = NCI Yeast Anticancer Drug Screen. Data for the rad50 strain (AID 155);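 also: 0% = growth of vehicle-only cultures of the same strain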; conditions: S. cerevisiae rad50 strain growth inhibition, stronger effect = higher value
Method in brief: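 Inhibition values express reduced yeast growth in compound-treated cultures relative to vehicle-treated controls.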

[13] = NCI Yeast Anticancer Drug Screen. Data for the mec2-1 strain (AID 157); conditions: S. cerevisiae mec2-1 strain, stronger effect = higher value
Method in brief: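 Readout is yeast growth inhibition, normalised to vehicle-treated controls, in the mec2-1 strain exposed to compound.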

[14] = NCI Yeast Anticancer Drug Screen. Data for the mlh1 rad18 strain (AID 175); conditions: S. cerevisiae mlh1 rad18 strain growth inhibition, stronger effect = higher value
Method in brief: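 Test agents were incubated with a yeast strain of defined genotype (DNA damage repair defect). Inhibition of growth was derived by comparison with vehicle-exposed cultures.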

[15] = NCI Yeast Anticancer Drug Screen. Data for the wt1 strain (AID 149);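 also: 0% = growth of vehicle-treated wt1 cultures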; conditions: S. cerevisiae wt1 strain (SPY 50644) growth inhibition, stronger effect = higher value
Method in brief: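 Compounds are added to wt1 yeast cultures. Growth is then measured. Inhibition is expressed relative to vehicle-treated controls.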

[16] = at 5.0 µM (retest, dose inferred, filed as 0.5)
[17] = at 50.0 µM (retest, dose inferred, filed as 5.0)

Measured: growth inhibition

CC(=O)O/N=C/c1c2ccccc2cc2ccccc12
inactive: [2]; [16] 30% | [2]; at 50.0 µM 63.6% | [3]; at 1.2 µM -10% | [3]; at 3.7 µM -20% | [3]; at 11.0 µM -13% | [3]; at 33.0 µM -6% | [3]; at 100.0 µM -6% | [4]; [16] 15% | [4]; [17] 40% | [4]; at 50.0 µM -47.8% | [5]; at 1.2 µM 9% | [5]; at 3.7 µM 12% | [5]; [16] 58% | [5]; at 11.0 µM 26% | [5]; at 33.0 µM 47% | [5]; at 50.0 µM 43.1% | [5]; at 100.0 µM 63% | [6]; at 1.2 µM -1% | [6]; at 3.7 µM -1% | [6]; at 11.0 µM -2% | [6]; at 33.0 µM 13% | [6]; at 100.0 µM 32% | [7]; at 1.2 µM 1% | [7]; at 3.7 µM -1% | [7]; at 11.0 µM 1% | [7]; at 33.0 µM 17% | [7]; at 100.0 µM 52% | [8]; at 1.2 µM -1% | [8]; at 3.7 µM -1% | [8]; at 11.0 µM 3% | [8]; at 33.0 µM 29% | [8]; at 100.0 µM 58% | [9]; at 1.2 µM 0% | [9]; at 3.7 µM -1% | [9]; at 11.0 µM 11% | [9]; at 33.0 µM 54%
active: [1]; at 100.0 µM 78% | [2]; [17] 88% | [5]; [17] 84% | [9]; at 100.0 µM 83%

O=C1c2ccccc2C(=O)C1C(c1ccc(F)cc1)C1C(=O)c2ccccc2C1=O
active: [10]; at 100.0 µM 75% | [11]; at 100.0 µM 76% | [12]; at 50.0 µM 77.5% | [12]; at 100.0 µM 88% | [13]; [17] 81% | [13]; at 50.0 µM 75% | [13]; at 100.0 µM 83% | [1]; at 100.0 µM 82% | [3]; at 100.0 µM 86% | [4]; [17] 89% | [4]; at 50.0 µM 85.8% | [5]; [17] 87% | [5]; at 50.0 µM 79% | [5]; at 100.0 µM 83% | [6]; at 100.0 µM 81% | [7]; at 100.0 µM 82% | [8]; at 100.0 µM 89% | [14]; [17] 74% | [14]; at 50.0 µM 72.1%
inactive: [10]; at 1.2 µM -8% | [10]; at 3.7 µM 8% | [10]; at 11.0 µM 21% | [10]; at 33.0 µM 61% | [11]; at 1.2 µM 0% | [11]; at 3.7 µM -11% | [11]; at 11.0 µM -17% | [11]; at 33.0 µM 5% | [12]; at 1.2 µM 13% | [12]; at 3.7 µM 5% | [12]; [16] 21% | [12]; at 11.0 µM 7% | [12]; at 33.0 µM 28% | [12]; [17] 46% | [13]; at 1.2 µM -13% | [13]; at 3.7 µM -6% | [13]; [16] -14% | [13]; at 11.0 µM -14% | [13]; at 33.0 µM 6% | [1]; at 1.2 µM -20% | [1]; at 3.7 µM -20% | [1]; at 11.0 µM -52% | [1]; at 33.0 µM 0% | [2]; [16] 2% | [2]; [17] 41% | [2]; at 50.0 µM 56.2% | [3]; at 1.2 µM 6% | [3]; at 3.7 µM 0% | [3]; at 11.0 µM -1% | [3]; at 33.0 µM 34% | [4]; [16] 27% | [5]; at 1.2 µM -18% | [5]; at 3.7 µM -33% | [5]; [16] 17% | [5]; at 11.0 µM -34% | [5]; at 33.0 µM -17% | [6]; at 1.2 µM 1% | [6]; at 3.7 µM 2% | [6]; at 11.0 µM 1% | [6]; at 33.0 µM 22% | [7]; at 1.2 µM -17% | [7]; at 3.7 µM -15% | [7]; at 11.0 µM -16% | [7]; at 33.0 µM 5% | [8]; at 1.2 µM 11% | [8]; at 3.7 µM 25% | [8]; at 11.0 µM 41% | [8]; at 33.0 µM 54% | [14]; [16] 8%

O=S(=O)(Oc1c(Cl)cc(Cl)cc1Cl)c1ccccc1
inactive: [15]; at 1.2 µM -4% | [15]; at 3.7 µM -7% | [15]; at 11.0 µM -9% | [15]; at 33.0 µM -11% | [15]; at 100.0 µM -5% | [11]; at 1.2 µM -3% | [11]; at 3.7 µM -5% | [11]; at 11.0 µM -2% | [11]; at 33.0 µM 9% | [11]; at 100.0 µM 30% | [12]; at 1.2 µM 0% | [12]; at 3.7 µM 3% | [12]; [16] 8% | [12]; at 11.0 µM 10% | [12]; at 33.0 µM 14% | [12]; [17] 12% | [12]; at 50.0 µM 10.2% | [12]; at 100.0 µM 14% | [13]; at 1.2 µM -4% | [13]; at 3.7 µM -1% | [13]; [16] -9% | [13]; at 11.0 µM 1% | [13]; at 33.0 µM 4% | [13]; [17] 20% | [13]; at 50.0 µM 40.5% | [13]; at 100.0 µM 13% | [1]; at 1.2 µM 0% | [1]; at 3.7 µM 0% | [1]; at 11.0 µM 8% | [1]; at 33.0 µM 11% | [1]; at 100.0 µM 12% | [2]; [16] 2% | [2]; [17] 47% | [2]; at 50.0 µM 66.3% | [3]; at 1.2 µM -1% | [3]; at 3.7 µM -4% | [3]; at 11.0 µM -14% | [3]; at 33.0 µM -14% | [3]; at 100.0 µM -8% | [4]; [16] -18% | [4]; [17] 20% | [4]; at 50.0 µM -33.5% | [5]; at 1.2 µM -1% | [5]; at 3.7 µM -4% | [5]; [16] 0% | [5]; at 11.0 µM -2% | [5]; at 33.0 µM 0% | [5]; [17] -8% | [5]; at 50.0 µM 55.4% | [5]; at 100.0 µM 14% | [6]; at 1.2 µM -1% | [6]; at 3.7 µM -4% | [6]; at 11.0 µM -7% | [6]; at 33.0 µM -2% | [6]; at 100.0 µM 10% | [14]; [16] -7% | [14]; [17] 56% | [14]; at 50.0 µM 63.6% | [9]; at 1.2 µM -3% | [9]; at 3.7 µM 4% | [9]; at 11.0 µM 12% | [9]; at 33.0 µM 19% | [9]; at 100.0 µM 30%
